Holding throughout (assay type): functional
Assay [1] has as its system Plasmodium falciparum. The assay can be described thus: GSK_TCMDC: Inhibition of Plasmodium falciparum 3D7 in whole red blood cells, using parasite LDH activity as an index of growth. Test compounds present at 2uM.
Assay [2] has as its system Plasmodium falciparum. The assay can be described thus: GSK_TCMDC: Inhibition of Plasmodium falciparum Dd2 in whole red blood cells, using parasite LDH activity as an index of growth. Test compounds present at 2uM.
For the next assay, the system named is HepG2. In words: GSK_TCMDC: Percent inhibition of human HepG2 cell line. Test compounds present at 10uM.

Structures are written as SMILES.

Take `Fc1ccc(OC2CN(c3nccc(NCc4ccccc4Cl)n3)C2)cc1`: the Inhibition in the assay on Plasmodium falciparum [1] is 98%; in the assay on Plasmodium falciparum [2], 99%; in the assay on HepG2 it was 0%.
In the case of `CC(Cc1ccc(OCCN2CCN(c3cccc(Cl)c3)CC2)cc1)NCC(O)c1cccc(C(F)(F)F)c1.Cl` (stereo not given), the results for the Inhibition in the assay with Plasmodium falciparum [1], in the assay on Plasmodium falciparum [2] and in the assay with HepG2 were 99%, 98% and 100%, respectively.
As to `O=C(NCC1CCN(Cc2ccc3c(c2)OCCO3)C1)c1cc(-c2ccccc2F)cs1.O=C(O)C(F)(F)F` (stereo not given), the values for the Inhibition with Plasmodium falciparum [1], in the assay with Plasmodium falciparum [2] and in the assay with HepG2 were 95%, 0% and 18%, respectively.
The like results for `O=C(Nc1ccc([N+](=O)[O-])cc1)Nc1nc2ccc(Cl)cc2s1` were, in that order, 92%, 33% and 63%.
The like results for `Nc1nc(N)c2c(ccc3c2ccn3C2C=CCCC2)n1` (stereo not given) were, in that order, 94%, 65% and 68%.
For `Cc1cc(N[C@@H](Cc2ccccc2)C(=O)NCc2cccc(F)c2)nc(NCCOc2ccccc2)n1.O=C(O)C(F)(F)F`, in that order: 97%, 7% and 0%.
`CCN(CC)CCN(Cc1ccc(-c2ccc(C(F)(F)F)cc2)cc1)C(=O)Cn1c(CCc2cccc(F)c2F)nc(=O)c2cc(F)c(F)cc21.O=C(O)C(O)C(O)C(=O)O`: the figures for the Inhibition in the assay with Plasmodium falciparum [1], with Plasmodium falciparum [2] and in the assay with HepG2 were 100%, 56% and 41%, respectively.
The like results for `COc1ccc2nccc([C@@H](O)CN3CCC(NC(=O)C(c4ccsc4)N4CCN(c5ccccc5)CC4)CC3)c2c1` (stereo not given in full) were, in that order, 95%, 17% and 24%.
For `O=C(Nc1cccc(N2CCC(NCCCn3ccnc3)CC2)c1)c1cccc(C(F)(F)F)c1`, in that order: 100%, 2% and 8%.
The like results for `CC(Cc1ccc(C(=O)N2CCN(C(=O)c3ccc(CC(C)NCCc4cccc(Cl)c4)cc3)CC2)cc1)NCCc1cccc(Cl)c1` (stereo not given) were, in that order, 100%, 85% and 99%.
On to `COC(=O)c1ccc2nc(-c3cc(OC)c(O)c(C(=O)NC4CCN(Cc5ccccc5)CC4)c3)[nH]c2c1`, for which the Inhibition in the assay on Plasmodium falciparum [1] was 85%; with Plasmodium falciparum [2], 0%; in the assay on HepG2, 8%.
As for `COc1cccc(CNC[C@@H](O)[C@H](Cc2ccccc2)NC(=O)c2cc(NC(C)C)cc(N3CCCCS3(=O)=O)c2)c1.O=CO`, the Inhibition in the assay with Plasmodium falciparum [1] was 89%; in the assay with Plasmodium falciparum [2] it was 97%; with HepG2 it was 1%.
For `CN(C)CC(O)C(c1ccccc1)c1cccc(Br)c1.Cl` (stereo not given), in that order: 98%, 9% and 22%.
The like results for `COCCN1CCN(Cc2ccc(-c3cccc(-c4nc5ccccc5[nH]4)c3)cc2)CC1.O=C(O)C(F)(F)F` were, in that order, 93%, 10% and 32%.
For `FC(F)(F)c1ccc2[nH]c(-c3ccc(-c4cccc(CNCc5ccccc5)c4)s3)nc2c1.O=C(O)C(F)(F)F`, the figures for the Inhibition in the assay on Plasmodium falciparum [1], with Plasmodium falciparum [2] and in the assay on HepG2 were 100%, 83% and 15%, respectively.
On to `O=C(Nc1ccc(Cl)cc1)Nc1ccc(-c2cccc(-c3nc4cc(F)ccc4[nH]3)c2)cc1`, for which the Inhibition was 100% in the assay with Plasmodium falciparum [1], 96% in the assay on Plasmodium falciparum [2] and 74% with HepG2.
Take `COc1ccc(NC(=O)/C=C/c2ccccc2Cl)cc1OCCN1CCC(N2CCCC2)CC1.O=C(O)C(=O)O`: the Inhibition in the assay on Plasmodium falciparum [1] worked out at 100%; in the assay with Plasmodium falciparum [2], 23%; in the assay on HepG2, 22%.
On to `CC1(C)CCNc2cc(NC(=O)c3ccc(-c4ncccc4C(F)(F)F)cc3)ccc21.Cl`, for which the Inhibition with Plasmodium falciparum [1] was 97%; with Plasmodium falciparum [2] it was 86%; in the assay on HepG2, 7%.
On to `Cl.O=c1cc(NCCCNCc2ccc(C(F)(F)F)s2)[nH]c2ccccc12`, for which the results for the Inhibition with Plasmodium falciparum [1], with Plasmodium falciparum [2] and in the assay on HepG2 were 99%, 68% and 0%, respectively.
With `CC(C)(C)C(=O)N1CCN(c2ccc([N+](=O)[O-])c(NC3CC3)c2)CC1`, the Inhibition in the assay on Plasmodium falciparum [1] is on record as 95%; in the assay with Plasmodium falciparum [2], 97%; in the assay on HepG2 it was 8%.
In the case of `Cc1cc(N2CCCC2)nc(Nc2ccc(NC(=O)c3ccccc3C)cc2)n1`, the Inhibition is reported as 100% in the assay on Plasmodium falciparum [1], 40% in the assay on Plasmodium falciparum [2] and 22% in the assay on HepG2.
The like results for `Cc1cc(NC(=O)CCN2CCN(c3cccc(Cl)c3Cl)CC2)ccc1N1CCN(C(C)C)CC1.Cl` were, in that order, 99%, 8% and 82%.
For `O=C(CC1SC(N2N=C(c3cccs3)CC2c2ccccc2)=NC1=O)Nc1ccccc1F` (stereo not given), in that order: 87%, 76% and 9%.
`O=S(=O)(Nc1ccc(CCN2CCCCC2CCN2CCCC2)cc1)c1ccc(-c2ccccc2)cc1` (stereo not given): the Inhibition worked out at 98% with Plasmodium falciparum [1], 18% in the assay on Plasmodium falciparum [2] and 18% in the assay on HepG2.
With `NC1CCN(c2cnn(Cc3cccc(NC(=O)Nc4ccc(-c5ccccc5)cc4)c3)c(=O)c2Cl)CC1.O=C(O)C(F)(F)F`, the Inhibition with Plasmodium falciparum [1] is reported as 89%; in the assay with Plasmodium falciparum [2] it was 11%; in the assay with HepG2, 5%.
For `CCOc1ccc2c(=NN=Cc3ccccc3OC)cc(C)[nH]c2c1`, in that order: 99%, 93% and 11%.
The like results for `C[C@H](NC(=O)c1c(CN2CCC(N3CCCCC3)CC2)c(-c2ccccc2)nc2cc(O)ccc12)C1CCCCC1` were, in that order, 99%, 72% and 77%.
For `O=C(Cc1c[nH]cn1)Nc1cccc(-c2ccc(-c3nc4cc(C(F)(F)F)ccc4[nH]3)cc2)c1`, in that order: 100%, 99% and 10%.
Take `CC(C)CNC(=S)N1CCCN(c2nc3ccc(Cl)cc3s2)CC1`: the Inhibition with Plasmodium falciparum [1] came to 95%; in the assay with Plasmodium falciparum [2], 11%; with HepG2, 28%.
The like results for `Nc1ccc(-c2nc3cc(-c4ccc5[nH]c(-c6ccc(N)cc6)nc5c4)ccc3[nH]2)cc1` were, in that order, 100%, 96% and 45%.

As usually defined, the Inhibition is the drop in the measured response relative to a control, in per cent.

The values are drawn from ChEMBL document CHEMBL1157539, “Thousands of chemical starting points for antimalarial lead identification” (Nature, 2010).
